Assay outcomes from PubChem.
Shown are actives, neighbours in structure and some others; about 1.2% of the full set was active somewhere.
RGS8-Gao – regulators of human RGS8-Galphao interaction; P09471; multiplexed bead flow cytometry, RGS8-Galphao binding; actives lie on both sides; response (percent of control binding), % at 10 µM; actives 0.34% (n = 220,000); AID 1423; in the data active = response below about 60% or above about 140%; inactive = in between;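 also: Galphao activated as the GDP aluminium fluoride complex binding bead-coupled RGS8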
Target sequence (P09471 whole entry, looked up): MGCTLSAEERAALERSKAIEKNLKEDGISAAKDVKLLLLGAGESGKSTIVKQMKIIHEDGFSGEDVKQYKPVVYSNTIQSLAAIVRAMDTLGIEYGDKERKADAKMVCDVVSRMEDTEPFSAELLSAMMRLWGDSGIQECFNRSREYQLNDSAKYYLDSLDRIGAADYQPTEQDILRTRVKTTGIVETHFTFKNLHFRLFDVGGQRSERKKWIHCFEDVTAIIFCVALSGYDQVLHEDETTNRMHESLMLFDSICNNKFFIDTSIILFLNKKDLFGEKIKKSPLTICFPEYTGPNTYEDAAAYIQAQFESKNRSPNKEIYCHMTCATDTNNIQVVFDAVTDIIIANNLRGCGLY
RGS16-Gao HTS – regulators of human RGS16-Galphao interaction | O15492+P09471 | bead-based flow cytometry RGS16-Galphao binding, fluorescence; actives lie on both sides | binding response (% of control), % at 10 µM | actives 0.38% (n = 220,000); call rule not given here;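 also: Galphao activated by GDP with aluminum fluoride before binding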
Target sequence (O15492 whole entry, looked up): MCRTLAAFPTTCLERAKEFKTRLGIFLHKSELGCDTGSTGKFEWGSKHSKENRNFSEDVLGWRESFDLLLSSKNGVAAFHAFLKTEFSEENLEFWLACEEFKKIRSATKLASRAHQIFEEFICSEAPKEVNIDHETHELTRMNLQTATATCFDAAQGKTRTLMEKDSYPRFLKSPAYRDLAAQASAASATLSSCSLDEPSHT
Target sequence (P09471 whole entry, looked up): as the sequence (P09471 whole entry, looked up) above
RGS7-Gao – regulators of human RGS7-Galphao interaction; binding response (% of control), % at 10 µM; P09471; actives 0.35% (n = 220,000); Multiplexed bead flow cytometry, RGS7-Galphao binding; actives lie on both sides; in the data active = binding response below about 49% or above about 150%; inconclusive = no clear call, values can overlap the other calls; inactive = in between;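 also: fluorescent Galphao held in activated GDP-AlF4 state binding bead-coupled RGS7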
RGS4-Gao reg – modulates binding of RGS4 to human Galphao; P09471; Multiplexed bead flow cytometry; actives lie on both sides; binding response (% of control), % at 10 µM; actives 0.33% (n = 220,000); in the data active = binding response below about 49% or above about 150%; inactive = in between;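 also: fluorescent Galphao activated with aluminum fluoride binding bead-coupled RGS4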
GSH bead fluor – GSH bead compound fluorescence profile. GSH beads flow cytometry, compound fluorescence 488/530 nm; hits give high values. actives 0.25% (n = 190,000). AID 1776. fluorescence (KMESF) at 10 µM; in the data active = fluorescence above about 89;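 also: glutathione beads carrying GST-tagged Bcl family fusion proteins plus one bare bead set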
Avidin fluor – compound fluoresces at 488/530 nm on avidin beads. actives 0.38% (n = 220,000). compound fluorescence 488/530 nm, flow cytometry; hits give high values. fluorescence (KMESF) at 10 µM; in the data active = fluorescence above about 47
Hits are given with their value; 0 = inactive; ? = inconclusive; - = no result given; [ ] = another dose, or the depositor's remark.

SMILES | RGS8-Gao | RGS16-Gao HTS | RGS7-Gao | RGS4-Gao reg | GSH bead fluor | Avidin fluor
COc1ccc(/C(N)=N/OC(=O)c2ccc3c(c2)OCO3)cc1 | 0 | 0 | 0 | 0 | 0 | 48
CSc1c[n+]2c(n1C)CCC2 | 0 | 0 | 0 | 0 | 0 | 52
CC1(C)CC(=O)C(=C2SCCCS2)C(=O)C1 | 0 | 0 | 0 | 0 | 156 | 0
COc1ccc(N2CCN(Cc3oc(CO)cc(=O)c3O)CC2)cc1 | 0 | 0 | 0 | 0 | 250 | 0
Oc1[nH]c2ccccc2c1N=Nc1ccccc1 | 0 | 0 | ? | 0 | - | 0
O=C(c1cccs1)N1CCN(CCCc2ccccc2)CC1 | 0 | 0 | 0 | 0 | 263 | 0
S=C1NC(c2ccccc2)N2C(=S)NC(c3ccccc3)N12 (stereo unspecified) | 0 | 0 | 0 | 0 | 0 | 0
CCCN(CC1CC1)C(=O)CSc1nnc(-c2cc(-c3cccs3)nc3ccccc23)o1 | 0 | 0 | 0 | 0 | 0 | 0
CCOC(=O)C(NC(=O)CC)(Nc1nc2c(s1)CCCC2)C(F)(F)F (stereo unspecified) | 0 | 0 | 0 | 0 | 156 | 0
CCCc1cc(=O)[nH]c(SCC(=O)Nc2ncc(S(=O)(=O)c3ccc([N+](=O)[O-])cc3)s2)n1 | 0 | 0 | ? | 0 | - | 0
CCC1=C(OC(=O)N(CC)CC)N2C(=O)OC(=NCC3CC3)[C@]2(C)[C@H]2C1=CC[C@H]1C(=O)N(CC)C(=O)[C@H]12 | 0 | 0 | ? | 0 | - | 0
O=C1COc2ccc(C(=O)COC(=O)Cn3cnc4ccccc43)cc2N1 | 0 | 0 | 0 | 0 | 272 | 0
Cc1ccc(C2=NN(CCC(=O)NCc3ccc4c(c3)OCO4)C(=O)CC2)cc1 | 0 | 0 | 0 | 0 | 226 | 0
Cc1noc(C)c1COC(=O)CCCc1c[nH]c2ccccc12 | 0 | 0 | 0 | 0 | 258 | 0
CCN(CC)S(=O)(=O)c1ccc(N2CCOCC2)c(NC(=O)c2ccc(C#N)cc2)c1 | 0 | 0 | ? | 0 | 0 | 0
CS(=O)(=O)c1cnc(-c2cccnc2)nc1N | 0 | 0 | 0 | 0 | 0 | 0
COc1ccc(CC(=O)Nc2nnc(C(C)C)s2)cc1OC | 0 | 0 | 0 | 0 | 0 | 0
O=C(CSc1nnc(COc2cccc3cccnc23)o1)N1CCN(C(=O)c2ccco2)CC1 | 0 | 0 | 0 | 0 | 136 | 0
OC(c1ccccc1)(c1ccccc1)C1CCN(C(=S)NCCc2ccccc2)CC1 | 0 | 0 | 0 | 0 | 0 | 0
CN(C)c1cccc(C(=O)OCC(=O)Nc2nccs2)c1 | 0 | 0 | 0 | 0 | 0 | 0
Cc1nc(SCn2nnc3ccccc3c2=O)nc(C)c1C | 0 | 0 | 0 | 0 | 258 | 0
Cc1onc(-c2c(Cl)cccc2Cl)c1C(=O)c1ccccc1 | 0 | 0 | ? | 0 | - | 0
COc1ccccc1N1CCN(S(=O)(=O)c2c(C)[nH]c(=O)[nH]c2=O)CC1 | 0 | 0 | 0 | 0 | 0 | 0
O=C(CSc1n[nH]c(=O)[nH]c1=O)N/N=C/c1ccccc1 | 0 | 0 | 0 | 0 | 215 | 0
CC1(C)Cc2c(C#N)c(SCC(=O)c3ccccc3)nc(N3CCOCC3)c2CS1 | 0 | 0 | 0 | 0 | 0 | 49
SMILES | RGS8-Gao | RGS16-Gao HTS | RGS7-Gao | RGS4-Gao reg | GSH bead fluor | Avidin fluor
CCC(O)CNC(=O)CCc1nnc(C2(c3ccc(Cl)cc3)CCC2)o1 (stereo unspecified) | 0 | 0 | 0 | 0 | 0 | 0
COc1ccc(NC(=O)CSc2nnc(CNC(=O)COc3ccc(Cl)cc3)o2)c(OC)c1 | 0 | 0 | 0 | 0 | 0 | 0
Cn1c(-c2cccc(Br)c2)cnc1NCc1cccnc1 | 0 | 0 | 0 | 0 | 0 | 0
C=CCn1c(SCC(=O)Nc2cccc3ccccc23)nnc1-c1cnccn1 | 0 | 0 | 0 | 0 | 0 | 51
CC(=O)c1ccc(NS(=O)(=O)c2ccccc2)cc1 | 0 | 0 | 0 | 0 | 0 | 49
O=C(CN1C(=O)NC2(CCCc3ccccc32)C1=O)Nc1cccc(S(=O)(=O)N2CCCCC2)c1 (stereo unspecified) | 0 | 0 | 0 | 0 | 0 | 0
COCCCn1c(=N)c(C(=O)NCC2CCCO2)cc2c(=O)n3ccccc3nc21 (stereo unspecified) | 0 | 0 | 0 | 0 | 0 | 0
Cc1ccc(S(=O)(=O)Nc2ccc3nc(N)sc3c2)cc1 | 0 | 0 | 0 | 0 | 0 | 49
CCOC(=O)c1cnn(-c2ncnc3sc4c(c23)CCC4)c1N | 0 | 0 | 0 | 0 | 0 | 52
N#C/C(=C\c1ccc(O)c(O)c1)S(=O)(=O)c1ccccc1 | 154.9[activator] | 259.4[activator] | 203.3[activator] | 223.3[activator] | 0 | -
Cc1ccc(-c2ccc(CCC(=O)O)n2NC(=O)c2ccc([N+](=O)[O-])cc2)cc1 | 0 | 0 | 0 | 0 | 0 | 0
O=C(CCl)N(c1ccccc1)C1CCCCC1 | 0 | 0 | 0 | 0 | 0 | 0
COc1ccc(NC(=O)/C(C#N)=C\c2ccc(N3CCOCC3)o2)cc1 | 0 | 0 | 0 | 0 | 0 | 0
Cc1noc(/C=C/c2ccc(-c3ccccc3Cl)o2)c1[N+](=O)[O-] | 0 | 0 | 0 | 0 | 0 | 57
O=C(CSc1nnc(-c2ccncc2)n1-c1ccc(Cl)cc1)N1CCOCC1 | 0 | 0 | 0 | 0 | 0 | 77
Cc1ccc(CC23CN4CCN(CC(C4)C2O)C3)c(C)c1 (stereo unspecified) | 0 | 0 | 0 | 0 | 0 | 69
Cc1nn(CC#N)c(=O)n1-c1ccccc1 | 0 | 0 | 0 | 0 | 262 | 0
CCCCNC(=O)COC(=O)c1ccc(Cl)c(S(N)(=O)=O)c1 | 0 | 0 | 0 | 0 | 0 | 0
Cc1ccc(-n2ncc3c(=O)[nH]c(SCC(=O)N4CCCC4)nc32)cc1C | 0 | 0 | 0 | 0 | 0 | 0
Cn1c(=O)n(Cc2ccccc2)c(=O)c2c1nc1n2CCS1 | 0 | 0 | 0 | 0 | 266 | 0
CN(C)C(=O)NC(NC(=S)Nc1ccccc1)C(Cl)(Cl)Cl (stereo unspecified) | 0 | 0 | 0 | 0 | 0 | 0
c1cncc(CNc2nc(N3CCOCC3)nc(N3CCOCC3)n2)c1 | 0 | 0 | 0 | 0 | 0 | 67
CCOc1ccc(NC(=O)N(C2CCCC2)C2CCN(C(C)=O)CC2)cc1 | 0 | 0 | 0 | 0 | 0 | 0
COC1CCN(C(=O)CC2C(=O)NCCN2CC2CCCCC2)CC1 (stereo unspecified) | 0 | 0 | 0 | 0 | 0 | 0
OCC1OC(n2cnc3ccccc32)CC1O (stereo unspecified) | 0 | 0 | ? | 0 | - | 0
SMILES | RGS8-Gao | RGS16-Gao HTS | RGS7-Gao | RGS4-Gao reg | GSH bead fluor | Avidin fluor
CCN1C(=O)S/C(=C/c2ccsc2)C1=O | 0 | 0 | 0 | 0 | 0 | 52
Oc1ccc(Cl)cc1C=Nc1ccc2c3c(cccc13)CC2 | 0 | 0 | 0 | 0 | 0 | 0
CC(O)c1cccc(NC(=O)CCCc2ccccc2)c1 (stereo unspecified) | 0 | 0 | 0 | 0 | 0 | 0
CCc1nnc(NC(=O)C2CCCN2C(=O)NC2CCCCC2)s1 (stereo unspecified) | 0 | 0 | 0 | 0 | 262 | 0
O=C(Cn1nnc(-c2ccc(Cl)cc2)n1)NCc1ccco1 | 0 | 0 | 0 | 0 | 0 | 0
O=C(/C=C/c1cc([N+](=O)[O-])ccc1OC(F)F)NCc1ccc(Cl)cc1 | 0 | 0 | 0 | 0 | 264 | 0
O=C(CN1CCN(Cc2ccc(Cl)cc2)CC1)N/N=C/C=C/c1ccccc1[N+](=O)[O-] | 0 | 0 | 0 | 0 | 0 | 0
